According to PubChem BioAssay (NCATS):
Records with an inconclusive call do not appear. Unmarked numbers belong to inactive results. The source made the active and inactive calls. Calls follow the shape of the dose curve; as a rule, active = well fitted inhibition curve with a large enough effect; inconclusive = small, poorly fitted or top-dose-only effect; inactive = flat fitted curve, though single readings scatter.

What follows are molecules tested on HEK293 (assay: Cytotoxic Profiling of Annotated Libraries Using Quantitative High-Throughput Screening (AID 1296008; also: nearly all actives have a fitted effect of over 60% in size)). Settings: Five cell lines viability, CellTiter-Glo ATP luminescence, 48-72 h; max response: hits give low values.
From the text: Cell-based phenotypic screening is a commonly used approach to discover biological pathways, novel drug targets, chemical probes and high-quality hit-to-lead molecules. Many hits identified from high-throughput screening campaign are ruled out through a series of follow-up potency, selectivity/specificity, and cytotoxicity assays. Prioritization of molecules with little or no cytotoxicity for a more in-depth downstream evaluation influence the future direction of projects, so cytotoxicity profiling of the screening libraries at early stage is essential for increasing the likelihood of candidate success. […] For the annotated library, we also examined the primary targets and mechanistic pathways regularly associated with cell death. To our knowledge, this is the first study to use high-throughput screening to profile large libraries for cytotoxicity assessment in both normal and cancer cell lines. In summary, the results generated here constitutes a valuable resource for the scientific community and provides insight on identifying cytotoxic compounds with particular mechanisms of action, and prioritizing compounds with suitable cytotoxicity profile for further evaluation.
A pintool (Kalypsys) was used to transfer 23 nL of compound solution to the 1536-well assay plates. After 48 or 72 hr incubation at 37 degree Celsius, 5% CO2 and 95% humidity, 2.5 uL of CellTiter-Glo (Promega) was dispensed into each well using a dispenser (Aspect Automation, St. Paul, MN) with solenoid valves (Lee Valves, Westbrook CT). Plates were left at room temperature for 10 min before imaging the ATP-coupled luminescence using a ViewLux microplate imager (PerkinElmer, Waltham, MA).
% is scaled to controls: 0 for no effect and ±100 for the full control effect; potency is read from the fitted curve at half-maximal effect.

Compound	max response [%]	Potency	outcome
CC(=O)N1CCN(c2ccc(OCc3nn(C)c(C)c3-c3cccc4c(CCCOc5cccc6ccccc56)c(C(=O)O)n(Cc5cccnc5)c34)cc2)CC1	-15.3	–	–
CCOc1cc2c(c(F)c1OCC)C(=N)N(CC(=O)c1cc(N3CCOCC3)c(OC)c(C(C)(C)C)c1)C2	–	16.4 µM (active)	–
O=C(CN1C(=O)C2(CCCC2)NC[C@H]1c1cc(F)cc(F)c1)Nc1ccc2c(c1)C[C@@]1(C2)C(=O)Nc2ncccc21	–	–	inactive
C=CC[C@@H]1C=C(C)C[C@H](C)C[C@H](OC)[C@H]2O[C@@](O)(C(=O)C(=O)N3CCCC[C@H]3C(=O)O[C@H](C(C)=C[C@@H]3CC[C@H](O)[C@H](OC)C3)[C@@H](C)[C@@H](O)CC1=O)[C@@H](C)C[C@@H]2OC	–	7.43 µM (active)	–
C[C@H]1C[C@H]2[C@@H]3CCC4=CC(=O)C=C[C@]4(C)[C@@H]3C(=O)C[C@]2(C)[C@@]1(O)C(=O)CO	3.81	–	–
COc1cc(C)c(C=CC(C)=CC=CC(C)=CC(=O)O)c(C)c1C	-16.6	–	–
CC[C@H]1OC(=O)[C@H](C)[C@@H](O[C@H]2C[C@@](C)(OC)[C@@H](O)[C@H](C)O2)[C@H](C)[C@@H](O[C@@H]2O[C@H](C)C[C@H](N(C)C)[C@@H]2O)[C@](C)(OC)C[C@@H](C)C(=O)[C@H](C)[C@@H](O)[C@]1(C)O	-15.9	–	–
COc1cc([C@@H]2c3cc4c(cc3[C@@H](O[C@@H]3O[C@@H]5CO[C@@H](c6cccs6)O[C@@H]5[C@H](O)[C@@H]3O)[C@H]3COC(=O)[C@H]23)OCO4)cc(OC)c1O	–	0.148 µM (active)	–
CC(C)(O)[C@H]1CC[C@@](C)([C@H]2[C@@H](O)C[C@@]3(C)[C@@H]4C[C@H](O[C@@H]5O[C@H](CO)[C@@H](O)[C@H](O)[C@@H]5O)[C@H]5C(C)(C)[C@@H](O[C@@H]6OC[C@@H](O)[C@H](O)[C@@H]6O)CC[C@@]56C[C@@]46CC[C@]23C)O1	2.98	–	–
CCCCCN=C(N)NN=Cc1c[nH]c2ccc(OC)cc12	–	7.43 µM (active)	–
CCCCCCCCCCCCCCCC(=O)OC[C@@H](NC(=O)C(Cl)Cl)[C@H](O)c1ccc([N+](=O)[O-])cc1	2.69	–	–
OCCNC1CCCc2c1[nH]c1ccc(-c3ccccc3)cc21 (stereo not given)	–	13.2 µM (active)	–
c1coc(CNc2ncnc3nc[nH]c23)c1	–	–	inactive
CCCCCCCCc1ccc(CCC(N)(CO)CO)cc1	–	26.4 µM (active)	–
OC[C@@H](O)[C@@H](O)[C@H](O)[C@@H](O)CO	2.06	–	–
CC(=O)OC[C@@H]1O[C@@H](n2ccc(=O)[nH]c2=O)[C@H](OC(C)=O)[C@H]1OC(C)=O	-0.274	–	–
CCCc1nc(C(C)(C)O)c(C(=O)O)n1Cc1ccc(-c2ccccc2-c2nn[nH]n2)cc1	–	–	inactive
COC(=O)[C@@H]1CC2=CC(=O)CC[C@]2(C)[C@@]23O[C@@H]2C[C@@]2(C)[C@H](CC[C@@]24CCC(=O)O4)[C@@H]13	–	–	inactive
CCOC(=O)N1CCN([N+]([O-])=NOc2ccc([N+](=O)[O-])cc2[N+](=O)[O-])CC1	–	3.72 µM (active)	–
COC(=O)[C@H](CCCN=C(N)N)NS(=O)(=O)c1ccc(C)cc1	–	–	inactive

Compound	max response [%]	Potency	outcome
c1cc(CN2CCCNCCNCCCNCC2)ccc1CN1CCCNCCNCCCNCC1	–	–	inactive
Cc1noc(-c2ccc(CSCCC(=O)O)cc2)c1NC(=O)OC(C)c1ccccc1Cl (stereo not given)	-6.98	–	–
CC1(C)[C@H](O[C@H]2O[C@H](C(=O)O)[C@@H](O)[C@H](O)[C@H]2O[C@@H]2O[C@H](C(=O)O)[C@@H](O)[C@H](O)[C@H]2O)CC[C@@]2(C)[C@H]1CC[C@]1(C)[C@H]2C(=O)C=C2[C@H]3C[C@@](C)(C(=O)O)CC[C@]3(C)CC[C@]21C	0.699	–	–
COc1ccnc2[nH]cc(C(=O)C(=O)N3CCN(C(=O)c4ccccc4)C[C@@H]3C)c12	-2.26	–	–
Cc1cc(Nc2ncc3c(n2)N(C)C(=O)N(c2cc(NC(=O)c4cccc(C(F)(F)F)c4)ccc2C)C3)n(C)n1	–	0.418 µM (active)	–
Cc1[nH]c(C=C2C(=O)Nc3ccccc32)c(C)c1CCC(=O)O	–	4.18 µM (active)	–
CNC(=O)c1ccc(Nc2cc(Nc3ccccc3S(=O)(=O)C(C)C)c3cc[nH]c3n2)nc1	–	2.09 µM (active)	–
COc1cc(OC)cc(-c2ccc3ncc4ccc(=O)n(-c5ccc(N6CCNCC6)c(C(F)(F)F)c5)c4c3c2)c1	–	3.72 µM (active)	–
C=CC1=C(C(=O)O)N2C(=O)[C@@H](NC(=O)C(=NO)c3csc(N)n3)[C@H]2SC1	0.682	–	–
C[C@H](NCc1ccc(OCc2cccc(F)c2)cc1)C(N)=O	–	11.8 µM (active)	–
Cc1nc(NC(=O)N2CCC[C@@H]2C(N)=O)sc1-c1ccnc(C(C)(C)C(F)(F)F)c1	–	14.8 µM (active)	–
Cc1coc2c1C(=O)C(=O)c1c-2ccc2c(C)cccc12	-8.46	–	–
C=CC(=O)Nc1cccc(Nc2nc(NC3CCC(N(C)C)CC3)nc3c2ncn3C(C)C)c1 (stereo not given)	–	1.32 µM (active)	–
CCN(CC)Cc1ccc2cc(COC(=O)Nc3ccc(C(=O)NO)cc3)ccc2c1	–	0.418 µM (active)	–
CN1CCCN(C(=O)c2cccc(-c3ccc(C=C4C(=O)Nc5ccc(Cl)cc54)o3)c2)CC1	–	1.32 µM (active)	–
Cc1cnn(C)c1C(=O)Nc1cc(Nc2ccc3c(C=Cc4ccccn4)n[nH]c3c2)ccc1F	–	3.72 µM (active)	–
CC(=O)O[C@@]12CO[C@H]1C[C@H](O)[C@@]1(C)C(=O)[C@H](O)C3=C(C)[C@@H](OC(=O)C(O)[C@@H](NC(=O)OC(C)(C)C)c4ccccc4)C[C@@](O)([C@@H](OC(=O)c4ccccc4)[C@@H]21)C3(C)C (stereo not given in full)	-90.2	–	–
Cc1cc(O)c2c(c1)C(=O)c1cccc(O)c1C2=O	–	–	inactive
C=C1C(=O)O[C@H]2[C@@H]1CCC(C)=CCC[C@@]1(C)O[C@@H]21	–	4.18 µM (active)	–
Cc1cnc(NC(=O)Nc2cc(Br)c(C)cc2OC[C@@H]2CNCCO2)cn1	–	1.32 µM (active)	–
